PubChem BioAssay AID1634 (National Center for Advancing Translational Sciences (NCATS), 2009)
Hit rate of the full screen: of about 260,000 compounds, about 150 (0.058%) were called active. Calls follow the shape of the dose curve; as a rule, active = well fitted inhibition curve with a large enough effect; inconclusive = small, poorly fitted or top-dose-only effect; inactive = no such curve, though single readings can be large or run the other way. What follows is part of a selection rich in actives, with near analogues and random picks from the rest.

These compounds were tested against Pyruvate kinase PKM (Homo sapiens) (UniProt P14618) (assay: qHTS Assay for Inhibitors of Human Muscle isoform 2 Pyruvate Kinase). Conditions: purified PKM2, ATP generation, Kinase-Glo luminescence; series mostly up to 57.5 µM; activity change, negative = inhibition: at the top concentration.
Pyruvate kinase PKM (Homo sapiens), sequence (P14618 whole entry, looked up, canonical isoform): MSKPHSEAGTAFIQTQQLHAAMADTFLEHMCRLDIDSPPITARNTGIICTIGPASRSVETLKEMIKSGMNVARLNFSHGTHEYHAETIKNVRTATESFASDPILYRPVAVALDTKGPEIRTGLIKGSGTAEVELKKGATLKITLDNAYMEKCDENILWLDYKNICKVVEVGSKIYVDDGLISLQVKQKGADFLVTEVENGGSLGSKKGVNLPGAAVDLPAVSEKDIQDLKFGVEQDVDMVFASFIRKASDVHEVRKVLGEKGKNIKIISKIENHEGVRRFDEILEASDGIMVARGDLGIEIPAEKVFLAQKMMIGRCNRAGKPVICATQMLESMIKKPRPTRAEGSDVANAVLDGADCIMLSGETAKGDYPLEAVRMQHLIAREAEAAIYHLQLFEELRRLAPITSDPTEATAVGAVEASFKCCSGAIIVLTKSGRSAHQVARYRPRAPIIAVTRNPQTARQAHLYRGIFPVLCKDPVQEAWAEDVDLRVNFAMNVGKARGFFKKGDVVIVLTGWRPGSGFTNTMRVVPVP
Protocol: NIH Chemical Genomics Center [NCGC] Matthew G. Vander Heiden, M.D., Ph.D. [Harvard Medical School, 77 Avenue Louis Pasteur, Boston, MA 02115] […] ATP generation was detected in a coupled reaction by luciferase-mediated luminescence, an ATP-dependent process. […] The enzyme was assayed at an intermediate level of activity to screen for both inhibitors and activators.
NCGC Assay Protocol Summary: Three uL of substrate mix (at r.t.) in assay buffer (50 mM Imidazole pH7.2, 50 mM KCl, 7 mM MgCl2, 0.01% Tween 20, 0.05% BSA) was dispensed into white solid bottom 1,536 well microtiter plates so that the final concentrations of substrates in the assay were 0.1 mM ADP and 0.5 mM PEP. 23 nL of compound were delivered by a pin tool and 1 uL of enzyme mix in assay buffer (4 degree Celsius) was added. Plates were incubated at room temperature for 1 hour. Two uL of detection mix (Kinase-Glo, Promega; at 4 degree Celsius protected from light) was added and luminescence read by a ViewLux (Perkin Elmer) at 5 second exposure/plate. Data were normalized to the uninhibited and AC100 inhibition (no enzyme). To monitor activation, the first column contained a titration of the activator, NCGC00031955-01 (16-point 1:2 dilutions in duplicate starting at 57 uM) and the first 16 rows of column 4 contained 57 uM of NCGC00031955-01.
Also: nearly all actives have a fitted effect of over 60% in size.
Potency is read from the fitted curve at half-maximal effect.

Activity change, negative = inhibition, inactive:
COc1ccc(S(=O)(=O)Nc2ccc(F)cc2)c(C)c1C 32.9%
Cc1noc(C)c1C(=O)OCC(=O)N1CCN(S(=O)(=O)c2ccc3ccccc3c2)CC1 50.8%
COC(=O)C1=C(C)NC(=O)CC1c1ccccc1OC (centres undefined) 79.9%
O=C(c1c(F)cccc1Cl)N1CCN(S(=O)(=O)c2ccc3c(c2)OCCCO3)CC1 55.2%
N#Cc1ccc(OCc2nnc(-c3ccc([N+](=O)[O-])cc3)o2)cc1 60.7%
CN(C)c1ccc(C=C2C(=O)OC3(CCCC3)OC2=O)cc1 73.8%
Cc1ccnc(Nc2nc3ccccc3s2)n1 71.4%
Cc1cc(C)c(C#N)c(SCc2ccc3c(c2)OCO3)n1 41.7%
Cc1ccc(CNC(=O)C2CCCN2C(=O)NCc2ccccc2)cc1 (centres undefined) -1.6%
c1cc(-n2cnnn2)ccc1NC1=NCCC1 65.9%
CCc1nnc(NS(=O)(=O)c2ccc(NS(=O)(=O)c3ccccc3)cc2)s1 52.4%
CCc1nnc(NC(=O)CSc2nc3c(c(=O)n2-c2ccccc2OC)SCC3)s1 30.9%
Cc1cc(C)n(CCC(=O)N2CCN(S(=O)(=O)c3ccc(C)c(C)c3)CC2)n1 37.7%
CC1CC(c2ccccc2)n2nc(NC(=O)c3cccs3)nc2N1 (centres undefined) 90.6%
Cc1ccc2c(Cl)c(C(=O)NCCCn3ccnc3)sc2c1 36.4%
C=CCN(C(=O)Nc1ccc2oc(C)nc2c1)c1ccccc1 42.5%
CCNc1nc(NC(C)C)nc(OCCOC(=O)c2ccccc2)n1 51%
O=C(NCc1ccccn1)c1ccc2nc(-c3ccco3)c(-c3ccco3)nc2c1 29.2%
O=C(NCc1cccs1)C1CCN(S(=O)(=O)c2ccc3c(c2)OCCO3)CC1 136%
CC(=O)c1cc(C#N)c(SCC(=O)Nc2nccs2)nc1C 86.5%
COc1cccc(NC(=O)CSc2nnc(Cc3ccc(OC)c(OC)c3)o2)c1 65.6%
CCn1c(NCCc2ccc(OC)c(OC)c2)nc2c1c(=O)n(C)c(=O)n2C 64.1%
O=C(c1ccc(-c2ccccc2)cc1)C1CCCN(C(=O)c2cncs2)C1 (centres undefined) 71.3%
O=C(CCC(=O)N1CCN(S(=O)(=O)c2ccccc2)CC1)NC1CCCc2ccccc21 (centres undefined) 32.8%
COc1ccc(C(=O)NC(=S)Nc2ccc(Cl)cn2)cc1OC 71.8%
CCC(C)(C)NC(=O)C1c2ccccc2Oc2ccccc21 30.6%
COc1ccccc1C(=O)N/C(=C/c1ccco1)C(=O)Nc1ccc(C(=O)O)cc1 30.1%
Cc1cc(C)n(-c2ccc3nncn3n2)n1 61.7%
O=C(CSc1nnc(-c2ccc(NS(=O)(=O)c3ccccc3)cc2)o1)NCC1CCCO1 (centres undefined) 41.2%
O=C(CN1CCN(S(=O)(=O)c2ccc(F)cc2)CC1)NC1CC1 38.1%
O=C(Nc1ccc(Br)c2cccnc12)c1ccc(Cn2cc([N+](=O)[O-])cn2)o1 34.6%
O=C(NCc1ccco1)c1cccn2c(=O)c3c4c(sc3nc12)CCCC4 112%
O=S(=O)(c1ccc(Br)cc1)c1nc(-c2ccccc2)oc1NCc1cccnc1 41.4%
CCOC(=O)c1cnc(SCC(=O)Nc2cccc(OC)c2)nc1N 34.7%
COc1ccc(C2CC(c3ccc([N+](=O)[O-])cc3)=NN2C(C)=O)cc1 (centres undefined) 74.6%
O=C(CSc1ccc(-c2ccco2)nn1)Nc1cccc(F)c1 31%
Cc1nc2cc(C(F)(F)F)ccc2n1CCNc1nc(-c2cc(Cl)c(N)c(Cl)c2)cs1 36.2%
CCOC(=O)c1c(C)oc2cc(Br)c(OCC(N)=O)cc12 2.63%
Nc1cccc(S(=O)(=O)Nc2ccc(SC(F)F)cc2)c1 131%
COC(=O)c1cc2c(N)c(C(=O)c3ccc(Cl)cc3)sc2nc1C(OC)OC -1.08%
O=C(c1ccc[nH]c1=S)N1CCN(S(=O)(=O)c2ccc(Br)cc2Cl)CC1 54.6%
O=C(Cc1cccs1)Nc1nnc(SCc2ccc(F)cc2)s1 45.8%
Cn1c2ccccc2c(=O)c2c(=O)n(Cc3ccco3)c(COc3ccccc3)nc21 40.6%
CN1CCCN(S(=O)(=O)c2ccc3c(c2)OCCO3)CC1 99.8%
CSC1=NCCN1C(=O)Cc1cccc2ccccc12 31.8%
COC(=O)c1[nH]c2ccccc2c1NC(=O)CN1CCCc2ccccc21 103%
CN(C)/C=C1\C=C(c2ccccc2)OC1=O 30.6%
CC(C)Nc1ncnc2c1nnn2Cc1ccccc1 51.7%
COc1cccc(Nc2ncccc2C(=O)O)c1 31.1%
Cc1ccc(S(=O)(=O)c2c(N)n(C)c3nc4ccccc4nc23)cc1 62.8%
O=c1c2ccccc2nnn1CSc1nnnn1-c1ccccc1 84.3%
CC(=O)c1c(C)[nH]c(C(=O)Nc2cc(S(=O)(=O)N(C)C)ccc2C)c1C 72.8%
CN(C)S(=O)(=O)c1ccc(NC(=O)COC(=O)c2n[nH]c3ccccc23)cc1 38.3%
N#Cc1c2c(c(N3CCN(CCO)CC3)n3c1nc1ccccc13)CCCC2 -3.81%
Cc1cc(-c2ccc(/C=N/n3cnnc3)o2)c([N+](=O)[O-])cc1C 36.9%
COc1ccc(-c2csc(Cc3nc(O)cs3)n2)cc1 31.4%
Cc1cnc(C(=O)N2CCCC(C(=O)c3ccc(C(F)(F)F)cc3)C2)cn1 (centres undefined) 36.7%
Cc1cc(NC(=O)CSc2nnc(-c3ccc(Cl)s3)o2)no1 98.8%
Cc1ccc(S(=O)(=O)N2CCCC2C(=O)NCc2ccco2)cc1 (centres undefined) 31.4%
CCC1CCCCN1CCCNC(=O)Cn1nc(-c2ccccc2)ccc1=O (centres undefined) 37.6%
Nc1ccccc1Sc1cc(Cl)nnc1Cl 35.4%
CCOc1ccc(S(=O)(=O)Nc2nccs2)cc1 35.4%
Cc1cc(C)c(S(=O)(=O)N2C=CC(C(F)(F)F)=NCC2)c(C)c1 41.1%
CC(C)(C)C(=O)OCc1nc(-c2ccc(O)c(O)c2)cs1 34.7%
S=c1nc(C23CC4CC(CC(C4)C2)C3)nc2sccn12 -3.34%
CC1=C(C)CC2C(=O)N(c3cccc4ccccc34)C(=O)C2C1 (centres undefined) 33.7%
CSc1nc2ccc(S(=O)(=O)N3CCc4ccccc43)cc2s1 68.6%
O=[N+]([O-])c1cc(Br)c(O)c(/C=N/Nc2nc3ccccc3s2)c1 59.9%

Potency, active:
COc1ccc(C(=O)/C=C/Nc2ccccn2)cc1 15.8 µM
